According to PubChem BioAssay AID504834 (National Center for Advancing Translational Sciences (NCATS), 2011):
Hit rate of the full screen: of about 320,000 compounds, about 22,000 (6.9%) were called active. A call without a number means that no potency is given here. Another 27% or so got no clear call; they are omitted. Calls come from the whole dose curve; as a rule, active = well fitted inhibition curve with a large enough effect; inconclusive = small, poorly fitted or top-dose-only effect, or another doubt; inactive = no such curve, though single readings can be large or run the other way. For the sample, actives were picked, then their nearest neighbours and some compounds at random.

test: Primary qHTS for delayed death inhibitors of the malarial parasite plastid, 96 hour incubation; settings: P. falciparum luciferase reporter growth; series mostly up to 28.7 µM
Text: The goal of this screen is to discover new antimalarial compounds that act by inhibiting the development of the apicoplast in the malarial parasite Plasmodium falciparum. The biochemical processes that make this organelle essential for erythrocytic stage parasites are not well understood. However, antibiotics such as azithromycin and tetracycline, which target the apicoplast translational machinery, have a potent antimalarial effect.
We have developed a cell-based assay that measures parasite growth based on the expression of an integrated copy of a firefly luciferase reporter. To detect small molecules that cause this "delayed death" phenotype, erythrocytes infected with the luciferase-expressing parasites were incubated with compounds for either one or two generations, corresponding to 48 and 96 hours, respectively. Compounds that inhibit parasite growth in the second generation, but not the first, should be enriched in antimalarials that target the apicoplast. Growth inhibition is detected by a decrease in luciferase activity.
Assay Provider: David Fidock and Eric Ekland, Columbia University
Keywords: NIH Roadmap, MLPCN, MLI, MLSMR, qHTS, NCGC, qHTS, malaria, luciferase, viability
Four microliters of infected erythrocytes (2% hematocrit, 0.05% parasitemia final concentration) in culture medium were dispensed and the plates incubated for 96 hours at 37 C in 5% CO2. Two microliters of luciferase detection reagent was added and luminescence was detected by a ViewLux (PerkinElmer) reader.
Potency is the fitted concentration of half-maximal effect.

SMILES	Potency
CCOC(=O)CCP(=O)(O)C(O)(c1ccccc1)c1ccccc1	inactive
CC1(c2nnc(Cc3ccccc3)o2)CC(c2ccccc2F)=NO1 (configuration not stated)	inactive
COc1ccc(CCNC(=O)C2CCN(c3nn4c(=O)cc(C)nc4s3)CC2)cc1OC	inactive
Cc1ccc(-n2c(C)nnc2SCC(=O)NC2CC2)cc1	inactive
CC(C)[C@H](NC(=O)N1CC(=O)Nc2ccccc21)C(=O)N[C@@H](Cc1c[nH]c2ccccc12)C(=O)O	inactive
CCC(=O)N(C)C(c1ccccc1Cl)c1nnnn1-c1c(C)cccc1C (configuration not stated)	9.28 µM (active)
CC1(C)CC(=O)C=C(Nc2ccccc2)C1	inactive
NC(=O)c1oc2ccccc2c1NC(=O)CS(=O)(=O)c1ccccc1	inactive
CC1CCCCC1NC(=O)CSc1nnc(-c2ccncc2)n1CCCN(C)C (configuration not stated)	inactive
CC1(C)c2[nH]c3ccccc3c2C[C@H]2C(=O)N(N)CC(=O)N21	inactive
COCCCNC(=O)[C@H]1N2C(=O)c3ccccc3C2SC1(C)C (some centres not stated)	inactive
CCCCN(C(=O)C1CCC1)c1c(N)n(Cc2ccccc2)c(=O)[nH]c1=O	inactive
COc1ccc(NC(=O)CN(C)C(=O)/C=C/c2cn(Cc3ccccc3)nc2-c2cccnc2)cc1	9.28 µM (active)
Cc1ccc(-n2c(C)cc(/C=C(\C#N)C(=O)NCC3CCCO3)c2C)cc1 (configuration not stated)	5.86 µM (active)
CCOc1cc(C2/C(=C(/O)c3ccc(S(=O)(=O)N4CCCCC4)cc3)C(=O)C(=O)N2CCOC)ccc1O (configuration not stated)	inactive
CC(=O)NCC(=O)N1CCC(n2nccc2NC(=O)CCCc2ccccc2)CC1	inactive
O=C(Nc1cccc2c1N(C(=O)c1ccco1)CCC2)c1ccco1	inactive
Nc1c(C(=O)NCc2ccccc2)sc2nc3c(cc12)C(=O)CCC3	inactive
CC(=O)COc1ccc2c(-c3ccccc3)cc(=O)oc2c1	inactive
Cc1ccc(C)c(CN2CCC(CNC(=O)Nc3ccc(C)c(F)c3)CC2)c1	inactive
O=C(CN1CCCCC1)NC(=O)Nc1ccccc1F	inactive
CNC(=O)C1CCN(S(=O)(=O)c2c(C)noc2/C=C/c2cccc(C)c2)CC1	10.4 µM (active)
O=C(NCCN1CCN(C(=O)c2cccc([N+](=O)[O-])c2)CC1)C(=O)NCc1ccc(Cl)cc1	inactive

SMILES	Potency
CCOC(=O)C1CCN(C(=O)C2CCN(S(=O)(=O)N3CCCC3)CC2)CC1	6.57 µM (active)
O=C(Nc1ccccc1C(=O)N1CCOCC1)c1ccc(CSc2ccccc2)cc1	inactive
CN=C1S/C(=C\c2c(OC)cc(OC)cc2OC)C(=O)N1C	inactive
Cc1ccc(-c2nnc(SCC(=O)N/N=C/c3cccs3)n2-c2ccc(C)cc2)cc1	13.1 µM (active)
COCCN1CCn2c(nc3cc(NS(C)(=O)=O)ccc32)C1	inactive
O=C(O)C1CCCCC1C(=O)N1CCN(S(=O)(=O)c2ccc(F)cc2)CC1 (configuration not stated)	inactive
Cc1cc(=O)oc2cc(OC(C)C(=O)NCCc3ccc(S(N)(=O)=O)cc3)ccc12 (configuration not stated)	inactive
N#Cc1ccccc1NC(=O)c1ccc2c(c1)OCO2	inactive
O=C(NCc1ccco1)c1cnn2c(C(F)(F)F)cc(-c3ccco3)nc12	1.65 µM (active)
COc1ccc(-c2nc3c(s2)CCc2onc(-c4ccc(OC)cc4)c2-3)cc1	inactive
NC1=C([N+](=O)[O-])C(c2ccccc2)C2=C(CCCC2=O)O1 (configuration not stated)	inactive
NC(=O)C1CCN(C(=O)c2cn(-c3ccccc3)nc2-c2cccnc2)CC1	inactive
CS(=O)(=O)c1ccc(C(=O)OCC(=O)NNC(=O)COc2ccc(Cl)cc2)cc1	inactive
O=C(CCCN1C(=O)/C(=C\c2ccccc2)SC1=S)Nc1ccccc1O	inactive
COc1ccc(/C=C(\NC(=O)c2ccccc2)C(=O)NCCN2CCOCC2)cc1OC	inactive
CC(=O)c1ccc(N2CCN(C(=O)CCNC(=O)Cn3ccc4ccccc4c3=O)CC2)cc1	inactive
CCOC(=O)Cc1csc(NC(=O)Nc2ccccc2)n1	inactive
Cc1ccc(OCC(=O)Nc2nnc(-c3ccco3)s2)cc1	inactive
COc1ccc(CC(=O)N/N=C/c2cc([N+](=O)[O-])cc(Br)c2O)cc1	inactive
Fc1ccc2[nH]c3c(N4CCN(Cc5ccc6c(c5)OCO6)CC4)ncnc3c2c1	2.62 µM (active)
Cc1cc(C(C)(C)C)cc(S(=O)(=O)Nc2ccc(C(=O)O)cc2)c1C	inactive
COc1ccc(/C=C(/NC(=O)c2ccco2)C(=O)Nc2ccc(C(C)=O)cc2)cc1	inactive
COc1ccccc1Nc1nc(N)nc(CSC(=S)N2CCOCC2)n1	inactive

SMILES	Potency
O=C(Nc1cccc(NC(=O)c2cccc(F)c2)c1)c1ccccc1	inactive
CC(NCC(=O)Nc1cc(Cl)cc(Cl)c1)c1ccccc1 (configuration not stated)	inactive
COc1ccccc1NC(=O)CN1CCN(S(=O)(=O)c2ccc(Br)cc2)CC1	inactive
CC(=O)c1ccc(N2Cc3ccccc3C2)cc1	inactive
O=C(c1ccc(Cl)c(S(=O)(=O)N2CCCCC2)c1)N1CCCCCC1	inactive
Cc1nc(COc2cccc(Cl)c2)sc1C(=O)/C=C/N(C)C	inactive
O=C(O)/C=C/c1cn(Cc2ccccc2)nc1-c1cccs1	inactive
CCc1nc(N2CCN(C(C)=O)CC2)c2c3c(sc2n1)CCCC3	inactive
CCOCCCNC(=O)C(NC(=O)CNC(=O)c1ccccc1)c1ccc(C)cc1 (configuration not stated)	9.28 µM (active)
Cc1cccc(NC(=O)CCN2CC(C)CC(C)C2)c1 (configuration not stated)	inactive
O=C1CC(c2cccc(Br)c2)C2=C(CCCC2=O)N1 (configuration not stated)	inactive
CCC(=O)N1CCc2cc(S(=O)(=O)NC(C(=O)N3CCc4ccccc4C3)C(C)C)ccc21 (configuration not stated)	inactive
CCCC(NC(=O)c1ccccc1)c1nc2ccccc2n1Cc1ccc(C(=O)OC)o1 (configuration not stated)	8.28 µM (active)
NC(=O)c1ccc(Nc2ccc3c(c2)CCC3)c([N+](=O)[O-])c1	inactive
O=C(CN1C(=O)NC2(CCCCC2)C1=O)N1CCN(C(=O)c2cccs2)CC1	inactive
Cc1nc2ncnn2c(C)c1CCC(=O)N1CCN(C(=O)c2ccco2)CC1	inactive
Cc1ccc(C(=O)N/C(=C/c2cccs2)C(=O)NCC2CCCO2)cc1 (configuration not stated)	inactive
COc1ccc2[nH]c(C)c(CCN(Cc3cccs3)C(=S)Nc3ccccc3OC)c2c1	13.1 µM (active)
CCOCCCNC(=O)c1cc2c(=O)n3ccccc3nc2s1	10.4 µM (active)
Cc1nc(-c2ccc([N+](=O)[O-])cc2)c(-c2ccccc2)o1	inactive
CN(C(=O)CN1C(=O)NC(C)(CCc2ccccc2)C1=O)c1ccccc1 (configuration not stated)	inactive
